# PubChem BioAssay AID504834 (National Center for Advancing Translational Sciences (NCATS), 2011)
# Among all 320,000 compounds or so, about 22,000 (6.9%) were called active. Where a call stands in place of a potency, no number is given. About 27% were inconclusive and are not listed. The call rests on the fitted dose curve; in most records, active means well fitted inhibition curve with a large enough effect; inconclusive means small, poorly fitted or top-dose-only effect, or another doubt; inactive means no such curve, though single readings can be large or run the other way. For the sample, actives were picked, then their nearest neighbours and some compounds at random.
# Assay: Primary qHTS for delayed death inhibitors of the malarial parasite plastid, 96 hour incubation
# Conditions: P. falciparum luciferase reporter growth; series mostly up to 28.7 µM
# Summary of the method: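 Compounds incubated with erythrocytes infected by luciferase-expressing P. falciparum (2% hematocrit, 0.05% parasitemia final) for 96 hours, 37 C in 5% CO2. Growth inhibition scored as decreased luciferase luminescence.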
# Potency means the concentration at half of the fitted maximal effect.
row,SMILES,Potency
1,CC(=O)NCCC(=O)Nc1cc(S(=O)(=O)N2CCCCC2)ccc1Oc1cccc(C)c1,inactive
2,COc1cc(OC)cc(-c2cc3nc(C4CCN(C(=O)OC(C)(C)C)CC4)cc(=O)n3[nH]2)c1,1.65 µM (active)
3,O=C(NC1CC1)c1cccc(Br)c1,inactive
4,CCOC(=O)CSc1nnc(NC(=O)C2CC(=O)N(c3ccc(F)cc3)C2)s1 (stereo unspecified),14.7 µM (active)
5,O=C(N[C@@H](Cc1ccccc1)C(=O)OCc1ccccc1)c1nc[nH]c1C(=O)N[C@@H](Cc1ccccc1)C(=O)OCc1ccccc1,inactive
6,COc1ccc(C(=O)Nc2cc(C)c(NC(=O)c3ccccc3OC)cn2)cc1,inactive
7,COC(=O)C1CCN(C(=O)c2ccc3oc(Cc4ccc(Cl)cc4)nc3c2)CC1,inactive
8,CC1CCCCN1CCCNc1ccc(C(CC(N)=O)NC(=O)c2ccccc2)cc1[N+](=O)[O-] (stereo unspecified),inactive
9,COC(=O)c1cn(-c2ccccc2)nc1-c1cccnc1,7.38 µM (active)
10,O=C(Nc1ccccc1)C1CC(=O)n2c(nc3ccccc32)N1 (stereo unspecified),inactive
11,Cc1cccc(C)c1NC(=O)COC(=O)c1ccccc1O,inactive
12,C/C(=N\NC(=S)NC(C)C)c1ccc(C(C)(C)C)cc1,3.7 µM (active)
13,CC(C)CCN1CCN(Cc2ccc(C(F)(F)F)cc2)CC1CCO (stereo unspecified),inactive
14,O=c1[nH]c(-c2cccs2)nc2ccccc12,inactive
15,O=C(c1n[nH]c2c1CCC2)N1CCCC(Nc2cccc(F)c2)C1 (stereo unspecified),inactive
16,O=C(OCC(=O)N1CCCC1=O)c1cc(S(=O)(=O)N2CCOCC2)ccc1Cl,inactive
17,O=C(Nc1ccc(S(=O)(=O)N2CCCC2)cc1Cl)C1=COCCO1,inactive
18,CCOC(=O)c1sc(NC(=O)c2ccncc2)nc1C,9.28 µM (active)
19,CCN1CCCC1CNC(=O)c1cc2cc(OC)c(OC)cc2[nH]1 (stereo unspecified),inactive
20,NC(=O)C1CCN(CC(O)CSc2ccc(F)cc2)CC1 (stereo unspecified),inactive
21,CN(NC(=O)c1ccccc1)c1nc2ccccc2nc1C(F)(F)F,inactive
22,CC1CCN(CCC(=O)Nc2ccccc2)CC1,inactive
23,Cc1ccc(OCC(=O)Nc2ccccc2C(=O)NC2CC2)cc1,inactive
24,O=C(CCCCCNC(=O)c1ccccc1)N/N=C/c1ccccc1,1.47 µM (active)
25,Cc1cccn2c(=O)c3cc(C(=O)NC4CCCCC4)sc3nc12,inactive
26,Cc1ccccc1OCC(=O)Nc1ccc2c(c1)ncn2C,inactive

row,SMILES,Potency
1,NC(=O)NC(CC(=O)NNC(=O)c1ccccn1)c1ccc(Cl)cc1 (stereo unspecified),inactive
2,CSc1ccccc1NC(=O)COC(=O)CCCOc1ccc(C)cc1,inactive
3,O=C(c1ccc[nH]c1=S)N1CCN(S(=O)(=O)c2ccc(Br)cc2Cl)CC1,inactive
4,CC1CCCCC1NC(=O)CSc1nnc(-c2ccncc2)n1CCCN(C)C (stereo unspecified),inactive
5,Cc1nc2ccccc2c(=O)n1-c1ccc(Cl)cc1Cl,inactive
6,COc1cc(C2/C(=C(\O)c3ccc4c(c3)CC(C)O4)C(=O)C(=O)N2c2nnc(C)s2)cc(OC)c1OC (stereo unspecified),inactive
7,O=C(NC(=S)Nc1ccc(Cl)c(C(=O)O)c1)c1cncc(Br)c1,inactive
8,CCOC(=O)c1c(NC(=O)CSc2nnc(CNc3ccc(C)cc3C)o2)sc(C)c1C,8.28 µM (active)
9,COc1cc(C(=O)Nc2ncccc2C)ccc1OCC(=O)N1CCOCC1,inactive
10,CC(CCc1ccccc1)NC(=O)c1cnc(Cl)c(Cl)c1 (stereo unspecified),inactive
11,CCc1cccc(C)c1NC(=O)COC(=O)CC1CCCC1,inactive
12,COc1ccc(C2Nc3ccccc3C(=O)N2c2ccc(F)cc2)cc1Cn1nnc2ccccc21 (stereo unspecified),9.28 µM (active)
13,COC(=O)c1ccc(CNC(=O)c2ccc3oc(C(C)C)nc3c2)cc1,inactive
14,Cc1nn(-c2ccccc2)c(C)c1NC(=O)COc1ccc(Cl)cc1Cl,inactive
15,CCOc1ccc(S(=O)(=O)NCCC(=O)NCC(C)(C)N2CCOCC2)cc1,inactive
16,Cc1ccccc1CSCCNC(=O)c1ccc(Cl)c(S(=O)(=O)N2CCOCC2)c1,13.1 µM (active)
17,COc1ccc(CNC(=O)C(=O)N2CCC3(CC2)OCCN3S(=O)(=O)c2ccc(C)cc2)cc1,inactive
18,COc1ccc(/C=C/C(=O)Nc2ccc(C)cc2)cc1S(=O)(=O)N1CCOCC1,11.7 µM (active)
19,COc1ccc(C/C(C)=N/NC(=O)c2ccncc2)cc1,inactive
20,COc1ccc([C@H]2CC(=O)C=C(/C=C/c3ccc(Cl)cc3)C2)cc1,inactive
21,Cc1cc(C(=O)Nc2nnc(C3CC3)s2)c(C)s1,inactive
22,Oc1ccc(-c2cccc(-c3ccc(O)cc3)c2)cc1,inactive
23,Cc1ccc(C(=O)NC2CCN(C(=O)Nc3ccc(F)cc3)CC2)cc1,inactive
24,C=CCNc1nc(N)c([N+](=O)[O-])c(NC2CCCCC2)n1,10.4 µM (active)
25,CC1CCCCN1S(=O)(=O)CCNC(=O)c1ccccc1 (stereo unspecified),inactive
